Bioassay records (PubChem BioAssay)
Only some compounds are listed: those with a hit (about 21% of all), similar ones and a draw of the others.
Pf growth 48h: P. falciparum growth inhibition at 48 hours (one generation); P. falciparum luciferase growth in erythrocytes, 48 h; Potency, µM (highest dose often 28.7 µM), hits mostly inhibitors; 310,000 compounds, 5.9% hits
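Luciferase-expressing P. falciparum in infected erythrocytes (2% hematocrit, 0.1% parasitemia final) in RPMI 1640/0.5% Albumax were exposed to compound for 48 hours at 37 C, 5% CO2; growth read as luminescence.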
AMA1-RON2 inh: inhibitors of Plasmodium falciparum AMA1-RON2 interaction | Potency, µM (doses to about 58.2 µM), usual class: inhibitors | AlphaScreen AMA1-biotinylated RON2 peptide binding | 360,000 compounds, 0.2% hits; also: nearly all actives have a fitted effect of over 45% in size
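AMA1 (3D7) with his tag at 25 nM final met compounds first, then biotinylated RON2 peptide at 25 nM; detection used donor plus acceptor beads, 10 µg/mL apiece, read by AlphaScreen after 30 min at room temperature.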
HCV inh: inhibitors of hepatitis C virus infection; Huh7.5.1 HCVcc-Cre infection, luciferase reporter, 44 h; Potency, µM (titrated, usually from 41.8 µM), hits mostly inhibitors; 340,000 compounds, 3.4% hits
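Reporter virus HCVcc-Cre (~0.5 moi) infects cells exposed to compound; seeding density 1,000 cells/well with 4 h settling beforehand. Luminescence, 15 sec read, taken 44 h post-infection following a 15 min RT substrate incubation.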
Cycloheximide cs: affects cycloheximide protein synthesis inhibition readout, counter-screen | cell reporter, cycloheximide protein synthesis inhibition counterscreen | 300,000 compounds, 12% hits | max response, %; in the data active = max response mostly above about 13%, no sharp cut-off; inactive = mostly below about 14%; also: read at 38.3 µM for the half of the compounds with a filed dose
Shiga inhibitor: blocks Shiga toxin action in Vero cells | 290,000 compounds, 9.2% hits | inhibition, % at 38.7 µM | Vero cells, Shiga toxin protein synthesis inhibition reporter; in the data active = inhibition mostly above about 28%, no sharp cut-off; inactive = mostly below about 43%
Pf growth 96h: inhibits malaria parasite growth, 96 h; Potency, µM (titrated, usually from 28.7 µM), most hits filed as inhibitors; P. falciparum luciferase reporter growth, 96 h; 320,000 compounds, 6.9% hits
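Plates of compound plus infected erythrocytes (2% hematocrit, 0.05% parasitemia final) incubate 96 hours, 37 C, 5% CO2. Detection reagent added; reduced luminescence from the parasites' luciferase reporter flags inhibition.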
Hits are given with their value; – = inactive; ? = inconclusive; · = no result given; [ ] = dose if it differs, or a comment. Unless noted, calls follow the shape of the dose curve; as a rule, active = well fitted curve in the direction sought with a large enough effect; inconclusive = small, poorly fitted or top-dose-only effect, or another doubt; inactive = no such curve, though single readings can be large; an effect the other way counts as inactive or inconclusive.

SMILES	Pf growth 48h	AMA1-RON2 inh	HCV inh	Cycloheximide cs	Shiga inhibitor	Pf growth 96h
COc1ccc(C(=O)Nc2ccc(NC(=O)c3cccs3)cc2)cc1Cl	–	–	–	–	–	?
CCOC(=O)c1cc(C#N)c(SC(C)C(=O)NC2CCCCC2)nc1C (configuration not stated)	–	–	–	·	·	–
O=C(CN(C(=O)CCC(=O)Nc1nccs1)c1ccc(F)cc1)NCc1ccccc1	–	–	–	–	–	–
Cc1ccc(N2C(=O)CC(NNC(=O)Cc3ccc(F)cc3)C2=O)cc1Cl (configuration not stated)	–	–	–	–	–	–
Cc1nc(N2CCC3(CC2)OCCO3)c2nnn(Cc3ccccc3F)c2n1	·	–	?	43	57	–
COc1ccc(/C=N/n2cnnc2)cc1COc1ccccn1	–	–	–	–	–	2.1µM
Cc1cc(C)nc(SCC(=O)N2CCCCC2)n1	·	–	–	–	–	?
O=S1(=O)C[C@H](N2CC[C@@H](O)C2)[C@@H](COCc2ccccc2)N1	·	–	·	·	·	·
CCN(CC)CCNC(=O)c1c(O)c2cccc3c2n(c1=O)CCC3	1.9µM	–	?	–	–	·
N#Cc1ccccc1CSc1nnc(-c2ccncc2)o1	–	–	–	34	49	–
COc1ccc(Cc2nc3ccc(C(=O)N(C)CCn4ccnc4)cc3o2)cc1OC	–	–	–	77	63	?
CC1C(=O)N(Cc2cn(Cc3ccco3)nn2)CCS(=O)(=O)N1Cc1ccc(-c2ccc(Cl)cc2)cc1 (configuration not stated)	·	–	·	·	·	·
C=CCNc1nc(Cl)nc(NC2CCCCC2)n1	–	–	?	–	–	–
O=C(O)c1cccc(S(=O)(=O)N2CCN(C(c3ccccc3)c3ccccc3)CC2)c1	10µM	–	–	–	–	13µM
CCOc1ccc(S(=O)(=O)N2CCOCC2)cc1NC(=O)CN1C(=O)NC(C)(c2ccccc2)C1=O (configuration not stated)	?	–	–	·	·	?
O=C(COc1ccccc1)NC(=S)Nc1cccc(NC(=O)c2ccccc2Cl)c1	–	–	–	–	–	–
COc1cccc(Nc2c(F)c(F)c(F)c(F)c2C(=O)O)c1	–	–	–	–	–	13µM
O=C(N/N=C/c1ccc(F)cc1)c1cc[n+]([O-])cc1	–	–	–	17.6	60.6	–
COC(=O)c1ccc(CSc2ncn[nH]2)o1	–	–	–	–	–	?
O=S1(=O)C=C(Sc2nc3ccccc3s2)c2ccccc21	8.3µM	–	5µM	77	76	·
Cc1cc(C)c(S(=O)(=O)N2CCCC(C(=O)NC3CCCC3)C2)c(C)c1 (configuration not stated)	–	–	–	–	–	–
COc1ccc(Cl)cc1NC(=O)CN(C)C(=O)c1cc(=O)c2ccccc2o1	11.7µM	–	–	·	·	?
Cn1ccc2c(/C=C/c3ccc(F)cc3)cc3c(c21)C1CCC3O1 (configuration not stated)	·	–	·	·	·	·
CCCCCCOc1ccc(OCC(O)CN2C(=O)NC(C)(C)C2=O)cc1 (configuration not stated)	–	–	–	42.7	174.6	–[5.75 µM]
Cn1nc(CC(=O)NC2CCCCC2)c2ccccc2c1=O	–	–	–	–	–	–
SMILES	Pf growth 48h	AMA1-RON2 inh	HCV inh	Cycloheximide cs	Shiga inhibitor	Pf growth 96h
O=C(c1cccc(C(=O)N2CCN(c3ccccc3F)CC2)c1)N1CCN(c2ccccc2F)CC1	13µM	–	–	–	–	–
Cc1cc(N2CCOCC2)nc(NCc2ccccc2)n1	·	–	13µM	–	–	–
Cc1ccc(/C=C/C(=O)Nc2ccncc2)o1	–	–[11.6 µM]	–	–	–	–
Cc1nc(N2CCCC2)c2nnn(Cc3ccccc3Cl)c2n1	–	–	–	–	–	–
Cc1ccc(S(=O)(=O)C2(C(=O)N3CCN(C4CCCCC4)CC3)CC2)cc1	–	–	–	–	–	–
O=c1c2ccccc2ncn1Cc1ccc(Cl)cc1	–	–	–	–	–	?
CC1Cc2ccccc2N1c1nc(C2CC2)nc2c1nnn2Cc1ccccc1 (configuration not stated)	–	–	–	–	–	–
COc1ccccc1C1NC(=O)NC(C)=C1C(=O)OC1CCC(C)CC1 (configuration not stated)	–	–	–	–	–	–
CCc1ccccc1NC1Nc2cc(C)nn2S1 (configuration not stated)	–	–	–	–	–	–
CCSc1nnc(NC(=O)c2ccco2)s1	–	–	–	22.7	27.1	–
CCOC(=O)C1CCN(C(=O)c2cc3cc4ccc(C)cc4nc3o2)CC1	–	–	–	29.6	45.0	–
CCN1CCN(S(=O)(=O)c2ccc(Cl)c(C(=O)Nc3ccccc3N3CCCCC3)c2)CC1	?	?	13µM	·	·	?
O=C(CSc1ncn[nH]1)Nc1nc(-c2ccccc2)ns1	–	–	–	34.1	49.4	·
Cn1nnnc1SCC(=O)Nc1ccc(Oc2ccccc2)cc1	?	–	?	8.9	–	–
CCC(C)NC(=S)Nc1ccccc1 (configuration not stated)	?	–	–	–	–	?
COc1ccc2c(c1)-c1nc(/N=C/c3ccccc3O)sc1CC2	–	–[11.6 µM]	10µM	–	–	?
CC(c1nc2ccccc2[nH]1)N(C(=O)Cc1csc2ccccc12)c1cccnc1 (configuration not stated)	·	–	·	·	·	·
CCOc1cc(CNCCc2c[nH]c3ccccc23)cc(Cl)c1OC	?	?	10µM	–	–	6.57µM
CCOC(=O)c1c(C)[nH]c(C)c1C(=O)COC(=O)/C=C/c1ccco1	?	–[11.6 µM]	–	·	·	–
Cn1nc(NC(=O)C(F)(F)F)c2ncc(-c3ccc(Cl)cc3)nc21	–	–	?	41	68	–
Cc1ccc(Cn2ccc(NC(=O)c3cc(-c4ccc(Br)cc4)on3)n2)cc1	–	–	–	–	–	?
CN(C(=O)COc1cc(=O)n(C)c2ccccc12)c1ccc(Br)cc1	?	–	–	–	–	10µM
COc1ccc(Br)cc1CSC(=N)N	?	–	?	–	–	–
Cc1ccccc1NC(=O)C1CCCN(c2ncnc3onc(-c4ccc(F)cc4)c23)C1 (configuration not stated)	9.3µM	–	–	–	–	–
COc1ccc(N2C(=O)CSC23C(=O)Nc2ccccc23)cc1OC (configuration not stated)	–	–	–	–	–	·
